Screens from PubChem BioAssay.
The list is not random: actives were taken first. Their share in the collection is about 31%.
CYP2C9 inhib – blocks human cytochrome P450 2C9; P11712; CYP2C9 Supersomes, luciferin-H conversion, luminescence; inhibition, % at 5 µM; hit rate 20% among 96,000;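 active means blocking of liver enzyme CYP2C9 beyond about 50% at 5 µM, limit read from the data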
PLAP activator – human PLAP activation. P05187. purified PLAP enzyme, luminescent substrate read-out; active compounds read high. activation fold at 20 µM. hit rate 1.2% among 96,000; in the data active means activation fold above about 2
Target sequence (P05187 whole entry, looked up): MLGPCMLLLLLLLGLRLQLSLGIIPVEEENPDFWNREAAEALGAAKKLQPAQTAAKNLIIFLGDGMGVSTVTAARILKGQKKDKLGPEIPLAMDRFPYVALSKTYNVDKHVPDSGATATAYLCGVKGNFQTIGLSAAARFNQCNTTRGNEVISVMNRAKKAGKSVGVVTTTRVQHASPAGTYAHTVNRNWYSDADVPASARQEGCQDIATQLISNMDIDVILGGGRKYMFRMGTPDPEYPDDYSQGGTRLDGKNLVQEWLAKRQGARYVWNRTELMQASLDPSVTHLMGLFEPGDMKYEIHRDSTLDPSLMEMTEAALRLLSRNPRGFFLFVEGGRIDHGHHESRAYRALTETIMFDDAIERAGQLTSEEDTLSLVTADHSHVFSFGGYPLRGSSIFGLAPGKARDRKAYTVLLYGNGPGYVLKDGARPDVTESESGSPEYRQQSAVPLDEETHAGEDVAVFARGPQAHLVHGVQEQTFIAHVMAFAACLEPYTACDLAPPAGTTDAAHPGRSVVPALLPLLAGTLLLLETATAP
CYP2C19 inh – blocks human cytochrome P450 2C19. P33261. inhibition, % at 5 µM. hit rate 21% among 96,000. CYP2C19 Supersomes, luciferin-H EGE luminescence, 30 min. AID 778;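 active means CYP2C19 inhibition above a set limit at 5 µM in the primary screen, cut at about 50% in these data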
CYP2C9 activ – activators of human CYP2C9 | activation factor at 5 µM | hit rate 1.4% among 96,000 | recombinant CYP2C9, luciferin-H conversion, luminescence; active compounds read high; factor 1 = untreated enzyme, 0 = blocked;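 active means activation factor of 2 or more for CYP2C9 at a 5 µM dose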
CYP2C19 activ – cytochrome P450 2C19 (human) activation; recombinant CYP2C19, luciferin-H EGE luminescence; active compounds read high; 0 = fully inhibited enzyme, 1 = untreated enzyme; 96,000 tested, under 10 active; AID 1025; activation factor at 5 µM;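 active means activation factor of at least 2 at 5 µM in the primary screen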
Large screens that a line does not name were inactive.

CCOP(=O)(OCC)C(NC(=O)c1ccccc1Cl)=C(Cl)Cl	none
COc1ccc(C=C2C(=O)N(C)C(=O)N(C)C2=O)cc1CSc1ccccn1	CYP2C19 inh 58.0
O=C1CN=C(c2ccccc2)c2oc3ccc(Br)cc3c2N1	none
C[N+]12CCC(CC1)C(C#N)(N1CCOCC1)C2 (stereo not given)	none
O=C(c1ccccc1F)c1cn(CC(=O)N2CCCCC2)c2ccccc12	CYP2C19 inh 80.3
CCOC(=O)C(NC(=O)CC)(Nc1ccc(C(O)(C(=O)OCC)C(F)(F)F)cc1C)C(F)(F)F (stereo not given)	CYP2C9 inhib 54.1
Cc1cccc(C)c1NC(=O)CN(C)CC(=O)Nc1ccc(C#N)c(Cl)c1	CYP2C9 inhib 53.4
O=C(c1cc(S(=O)(=O)N2CCCCC2)ccc1F)N1CCC2(CC1)OCCO2	none
COc1ccccc1N1CCN(Cc2cccc(OC)c2O)CC1	CYP2C19 inh 51.5
Cc1ccc(C(c2nnnn2Cc2ccccc2)N2CC=C(c3ccc(F)cc3)CC2)cc1 (stereo not given)	CYP2C9 inhib 50.5, CYP2C19 inh 70.1
COc1ccccc1N1CCN(Cc2ccccc2F)CC1	none
O=C(CNC(=O)OCc1ccccc1)Nc1ccc(Br)cc1C(=O)c1ccccc1	none
COc1ccccc1N1CCN(Cc2c(F)cccc2F)CC1	CYP2C19 inh 58.2
CCC(CC)C(=O)NC1CCSC1=O (stereo not given)	none
CC(C)=CCC12CN3CCN(CC(C3)C1=O)C2	none
O=c1c2ccccc2nc(-c2ccoc2)n1-c1ccccc1	none
CCOC(=O)N(CC)c1ccc(C(O)(C(=O)OCC)C(F)(F)F)cc1 (stereo not given)	CYP2C9 inhib 76.6, CYP2C19 inh 58.2
Cc1cc(N2C(=O)C3CCCN3C2c2sccc2C)no1 (stereo not given)	none
COC(=O)C(O)(c1ccc(N(C)C(=O)OC(C)C)cc1)C(F)(F)F (stereo not given)	none
CC(=O)c1ccc(OC(NC(=O)c2ccco2)C(Cl)(Cl)Cl)cc1 (stereo not given)	none
COc1ccc(C(CC(=O)N2CCC3(CC2)OCCO3)NS(=O)(=O)c2ccc(F)cc2)cc1 (stereo not given)	none
COc1ccc(/C=C2/C(=O)NC(=O)N(C3CCCCC3)C2=O)cc1CSc1ccccn1	CYP2C19 inh 56.2
CC12CNCC(C)(CNC1)C2O (stereo not given)	none
Cn1cccc1CNCCc1ccccc1F	none
CCOC(=O)C(O)(c1ccc(N(CC)C(=O)OC)cc1)C(F)(F)F (stereo not given)	CYP2C9 inhib 68.8, CYP2C19 inh 63.9
CCCC1=C(C(=O)OCC)C2(C(=O)Nc3ccc(C)cc32)C(C#N)=C(N)O1 (stereo not given)	CYP2C9 inhib 51.1, CYP2C19 inh 61.5
O=C(NC(Oc1ccccc1)C(Cl)(Cl)Cl)c1ccccc1 (stereo not given)	none
COC(=O)C(O)(c1c(C)[nH]n(-c2ccccc2)c1=O)C(F)(F)F (stereo not given)	none
O=C1NC(=S)NC(=O)C1C/C=C/c1ccccc1	none
CCCCCCn1c(O)c(C=NCCCn2ccnc2)c(=O)[nH]c1=O	CYP2C9 inhib 93.4
CCCC(C)C1(CC)C(=O)NC(=Nc2ccc(F)cc2)NC1=O (stereo not given)	CYP2C9 inhib 58.2
CCN(c1ccc(C(O)(C(=O)OC)C(F)(F)F)cc1)S(=O)(=O)c1ccccc1 (stereo not given)	CYP2C9 inhib 78.7, CYP2C19 inh 95.3
CCOc1ccc(C2(C#N)CC[N+](C)(C)CC2)cc1	none
COc1ccc(Cn2c(O)c(C=NCCCn3ccnc3)c(=O)[nH]c2=O)cc1	CYP2C9 inhib 62.8
CCOC(=O)N(C)c1ccc(C(O)(C(=O)OCC)C(F)(F)F)cc1 (stereo not given)	CYP2C9 inhib 69.6, CYP2C19 inh 61.4
O=C(c1cc2c(s1)CCCC2)N1CCC2(CC1)OCCO2	CYP2C19 inh 91.6
Cc1ccc(N=Nc2c(O)[nH]c(=O)[nH]c2=O)c([N+](=O)[O-])c1	none
CCOP(=O)(C(NC(=O)c1ccccc1Cl)=C(Cl)Cl)c1ccccc1 (stereo not given)	CYP2C9 inhib 57.0, CYP2C19 inh 77.4
COC(=O)CC1=C(C(=O)OC)C2(C(=O)N(C)c3ccccc32)C(C#N)=C(N)O1 (stereo not given)	none
O=P(Nc1ccccc1)(Nc1ccccc1)Oc1ccc(Cl)cc1	CYP2C9 inhib 81.1, CYP2C19 inh 86.4
Cc1cnn(C2CCN(C)CC2)c1N	none
CCCCn1c(O)c(C(C)=NCc2cc(OC)cc(OC)c2)c(=O)[nH]c1=O	CYP2C9 inhib 98.0, CYP2C19 inh 86.6
CCC12C=CCN3CCC4(c5cc(Br)c(OC)cc5N(C)C4C(O)(C(=O)OC)C1OC(C)=O)C32 (stereo not given)	none
CCOC(=O)c1cc(C(O)(C(=O)OC)C(F)(F)F)c(/N=C/N(C)C)o1 (stereo not given)	none
Cn1nc(N)c2c1N=P(N1CCOCC1)(N1CCOCC1)N=C2c1ccccc1	none
O=C(c1ccccc1F)c1cn(Cc2ccccc2)c2ccccc12	CYP2C19 inh 60.4
CN1CCC(OC(=O)C2c3ccccc3Oc3ccccc32)CC1	none
CCCCn1c(O)c(C(CC)=NCc2cc(OC)cc(OC)c2)c(=O)[nH]c1=O	CYP2C9 inhib 94.5, CYP2C19 inh 86.6
CCOC(=O)C(O)(c1ccc(N(CC)S(=O)(=O)c2ccccc2)cc1)C(F)(F)F (stereo not given)	CYP2C9 inhib 74.2, CYP2C19 inh 60.7
CCn1c(C(=O)N2CCC(C(=O)N3CCC4(CC3)OCCO4)CC2)cc2sccc21	none
CC1CCC(C(=O)NC(C(=O)N2CCC3(CC2)OCCO3)C(C)C)CC1 (stereo not given)	none
COc1cccc(OC)c1C1=NCC(=O)Nc2c1oc1ccc(Br)cc21	CYP2C9 inhib 65.1
CC(=O)c1cccc(NC2=NCC(C)S2)c1 (stereo not given)	none
CN(C)CC#CCC(O)(c1ccccc1)C1CCCC1 (stereo not given)	CYP2C19 inh 54.8
CC(C)CC(=O)NC(Oc1ccc(Cl)cc1)C(Cl)(Cl)Cl (stereo not given)	CYP2C19 inh 81.7
CCOc1ccc(-n2c(O)c(C=NCCCn3ccnc3)c(=O)[nH]c2=O)cc1	none
COC(=O)C(O)(c1c[nH]c2ccccc12)C(F)(F)F (stereo not given)	none
CP(C)(=O)CCC(=O)O	none
CC(C)(C)c1nc(N2CCN(C(=O)c3ccco3)CC2)c2nnn(Cc3ccccc3Cl)c2n1	CYP2C9 inhib 94.7, CYP2C19 inh 62.1
Fc1ccccc1CCNCc1cccc(Cl)c1Cl	CYP2C19 inh 86.0
O=C(c1cc2c(s1)-c1ccccc1OC2)N1CCC2(CC1)OCCO2	CYP2C19 inh 84.2
CCCC(=O)NC(Oc1ccccc1Cl)C(Cl)(Cl)Cl (stereo not given)	CYP2C9 inhib 59.4, CYP2C19 inh 80.4
O=C(Nc1ccccc1)Oc1ccccc1	none
CCCCc1ccc2[nH]cc(CCN)c2c1	CYP2C9 inhib 62.6
